Assay outcomes deposited in PubChem BioAssay by National Center for Advancing Translational Sciences (NCATS).
DT40 TDP1 no CPT – qHTS for Inhibitors of human tyrosyl-DNA phosphodiesterase 1 (TDP1): qHTS in cells in absence of CPT; DT40 Tdp1-/- hTDP1 cells, no CPT, ATP luminescence, 48 h; 15% of 420,000 active; Potency, µM (highest dose often 46.2 µM), for inactives: at the top dose activity change, negative = growth inhibition, usual class: inhibitors; further: nearly all actives have a fitted effect of over 55% in size
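Compound effects on proliferation are scored in DT40 Tdp1-/-;hTDP1 cells in the absence of CPT. ATP levels (CellTiter-Glo luminescence) are recorded after a ≥48 hr, 37 °C incubation.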
KB-3-1 cytotox – kills parental KB-3-1 adenocarcinoma cells; KB-3-1 viability, CellTiter-Glo ATP luminescence, 72 h; Potency, µM (titrated, usually from 46.1 µM), actives largely listed as cytotoxic; 1.4% of 400,000 active; AID 1347075; further: nearly all actives have a fitted effect of over 60% in size
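KB-3-1 cells, DMEM (no phenol red) + 10% FBS; compound by pin transfer, 72 h, 37 °C. Readout: CellTiter-Glo luminescence after 10 min. Data normalized, curve-fitted.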
HT1080NT lethal – kills 2HG-producing HT-1080-NT fibrosarcoma cells; HT-1080-NT fibrosarcoma viability, CellTiter-Glo ATP luminescence, 48 h; Potency, µM (doses to about 46.1 µM), for inactives: top-dose activity, negative = less viability, most hits filed as cytotoxic; 1.6% of 360,000 active;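 further: NT is the 2HG producing partner of a matched IDH1 knockdown line; 0% = DMSO-treated cells and -100% = media-only wells without cells; nearly all actives have a fitted effect of over 55% in size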
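HT-1080-NT; 750 cells/well; 5% FBS RPMI; 48 h compound, 37 degrees C; CellTiter-Glo luminescence; curve fitting and curve-class assignment.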
TDP1 cell CPT – growth inhibition of DT40 Tdp1-/-;hTDP1 cells with camptothecin (screen for TDP1 inhibitors); chicken DT40 Tdp1-/-;hTDP1 cells + 20 nM CPT, ATP luminescence, 48 h; Potency, µM (doses to about 46.2 µM), for the others: at the highest dose activity change, negative = growth inhibition, actives largely listed as inhibitors; 12% of 420,000 active; AID 686979; further: nearly all actives have a fitted effect of over 55% in size
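Chicken DT40 Tdp1-/- cells complemented with human TDP1, 400 cells/well, exposed to compounds plus 20 nM camptothecin for at least 48 h at 37 C; viability read as ATP content by CellTiter-Glo luminescence.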
KB-V1 cytotox – kills drug-selected multidrug resistant KB-V1 cells. KB-V1 MDR cells viability, CellTiter-Glo, 72 h. Potency, µM (doses to about 46.1 µM), usual class: cytotoxic. 3.4% of 400,000 active; further: nearly all actives have a fitted effect of over 60% in size
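Cytotoxicity toward P-gp-expressing KB-V1 cells was determined as loss of CellTiter-Glo luminescence after 72 h at 37 degrees C. Compounds were tested in quantitative HTS format across a concentration range, with curves fitted to normalized data.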
HT1080 IDH1KD tx – toxicity to HT-1080 IDH1 knockdown cells (counter line); HT-1080 IDH1 knockdown viability, ATP luminescence, 48 h; 2% of 360,000 active; Potency, µM (titrated, usually from 46.1 µM), inactives show at the highest dose activity, negative = toxicity, usual class: cytotoxic;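 further: 0% = DMSO wells and -100% = cell-free medium wells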
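Assay cells: HT-1080 with IDH1 knockdown, 750 per well, RPMI/5% FBS. Exposure: 48 h at 37 °C following 2 h pre-incubation. Read: CellTiter-Glo luminescence; fitted concentration-response, curve class assigned.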
* marks the source's active call; other numbers are inactive results; i = inactive; u = inconclusive; x = not tested or not shown; [ ] = dose if it differs, or a comment. Most compounds without a hit are left out; they make up all but 19% or so of the library. The call rests on the fitted dose curve; in most records, active means well fitted curve in the direction sought with a large enough effect; inconclusive means small, poorly fitted or top-dose-only effect, or another doubt; inactive means no such curve, though single readings can be large; an effect the other way counts as inactive or inconclusive. Unless noted, on the % scale 0 is the no-effect control and ±100 the full control effect; potency means the concentration at half of the fitted maximal effect.

SMILES	DT40 TDP1 no CPT	KB-3-1 cytotox	HT1080NT lethal	TDP1 cell CPT	KB-V1 cytotox	HT1080 IDH1KD tx
COc1ccc(CCC(=O)Nc2cccc(S(=O)(=O)N3CCOCC3)c2)cc1OC	u	i	8%	15µM*	i	-5%
COc1ccc(C(C)(C)C)cc1NC(=O)c1cncc(Br)c1	18µM*	i	0%	u	i	-7%
COc1cc(C(=O)Nc2cccc(C)c2C)ccc1OCC(=O)N1CCOCC1	0%	i	0%	0%	i	4%
O=c1[nH]c(=S)[nH]c2c1C(c1ccc(F)cc1)OC(CCOCc1ccccc1)C2 (stereo unspecified)	-3%	i	-14%	5%	i	1%
Cc1ccc(-c2csc(Cc3nc(-c4cc5ccccc5oc4=O)cs3)n2)cc1	23µM*	i	-2%	18µM*	u	13%
COc1ccc(CN(C)C(=O)[C@H]2O[C@@H](n3cnc4c(N)ncnc43)[C@H](O)[C@@H]2O)cc1OC	7%	i	14%	-2%	i	15%
COc1ccccc1-n1cc(CN2CCc3onc(-c4ccc(Br)cc4)c3C2=O)nn1	u	i	-22%	u	u	-22%
CCCN1CNc2c(c(=O)[nH]c(=S)n2CCc2c(OC)cccc2OC)C1	-28%	x	3%	-25%	x	16%
O=C1C2=C(Nc3ccccc3SC2c2c(F)cccc2Cl)c2ccccc21 (stereo unspecified)	u	i	x	15µM*	i	x
Cc1ccc2c(c1)-c1c(cnn1CC(=O)N1CCN(c3cccc(C(F)(F)F)c3)CC1)CO2	u	i	x	u	i	x
Cc1cccc(OCCC(=O)Nc2ccc(F)c(F)c2)c1	-8%	i	2%	-4%	u	-4%
O=C(c1ccc(Cl)cc1)c1ccc(Oc2cc(NN3CCCCC3)c([N+](=O)[O-])cc2[N+](=O)[O-])cc1	-10%	i	-5%	u	i	-9%
CCn1c(SCc2ccc(OC)c(F)c2)nc2ccccc2c1=O	-70%	i	u	u	u	-14%
O=C(NC(=S)Nc1ccccc1O)c1ccc(-c2ccc(Cl)cc2)o1	16µM*	u	u	23µM*	i	u
CCC1(c2ccccc2)ON(c2c(Br)cccc2Br)C1=O (stereo unspecified)	16µM*	i	u	18µM*	u	18µM*
Cn1c(CCN2CCN(c3ccccn3)CC2)nc2cc(NC(=O)COc3ccccc3)ccc21	26µM*	i	-18%	u	i	-3%
O=C(/C=C/c1ccc(F)cc1)Nc1ccc2[nH]c(=O)[nH]c2c1	1%	i	7%	-4%	i	1%
COCCCNc1nc2c(S(=O)(=O)c3ccc(C)c(C)c3)nnn2c2ccc(Cl)cc12	u	i	x	u	i	x
CC(=O)Nc1nc2ccccc2n1Cc1ccccc1C	13µM*	u	u	9.2µM*	i	u
CC(=O)Nc1ccc(C(=O)CSc2cc(C)c3cccc(C)c3n2)cc1	u	u	-1%	u	13µM*	-1%
CN(C)S(=O)(=O)N1CCc2ccc(NC(=O)c3ccc(C(F)(F)F)cc3)cc2C1	23µM*	u	16µM*	16µM*	u	u
Cc1ccc(NS(=O)(=O)c2cccc(C(=O)N/N=C/c3c(C)nn(-c4ccccc4)c3N3CCCC3)c2)c(C)c1	u	i	1%	u	u	6%
Cc1ccc(NS(=O)(=O)c2ccc(C)c(NC(=O)c3ccc(S(=O)(=O)N4CCCCCC4)cc3)c2)c(C)c1	10µM*	i	-3%	18µM*	i	-11%
O=[N+]([O-])c1ccccc1SN(Cc1ccccc1)c1ccccn1	15µM*	i	-3%	u	i	-3%
Cc1nc2c(C(=O)NCCc3ccccc3)c[nH]n2c(=O)c1Cc1ccccc1F	u	i	x	u	u	x
SMILES	DT40 TDP1 no CPT	KB-3-1 cytotox	HT1080NT lethal	TDP1 cell CPT	KB-V1 cytotox	HT1080 IDH1KD tx
COc1ccccc1NC(=O)CSc1nnc2c3ccccc3n(C(C)C)c2n1	4.6µM*	x	x	3.7µM*	x	x
COc1ccc2c(c1)CCc1cnc(-n3ncc(C(=O)NC4CCOC4)c3C3CC3)nc1-2 (stereo unspecified)	u	x	x	-8%[9.04 µM]	x	x
O=c1c2c3c(sc2n(CCN2CCOCC2)c(=O)n1Cc1ccco1)CCCCC3	10µM*	i	-1%	8.2µM*	u	-2%
O=C(NCc1cccc(F)c1)c1[nH]c(C(F)(F)F)nc1-c1ccccc1	u	i	u	u	u	-18%
O=C(c1cccs1)N1CCN(Cc2ccccc2)CC1	-3%	i	17%	-1%	i	5%
COC(=O)CCCC1=CC2=C(c3ccccc3)C(=O)C(C)(OC(=O)C3CCCC3)C(=O)C2=CN1C1CCCC1 (stereo unspecified)	16µM*	i	-9%	u	i	-16%
COc1cc(OC)cc(C(=O)NCCN2C(=O)S/C(=C\c3cccs3)C2=O)c1	16µM*	i	-18%	16µM*	u	-19%
O=C(O)CCN1C(=O)c2ccc(NC(=O)C(c3ccccc3)c3ccccc3)cc2C1=O	-3%	i	-2%	1%	i	-1%
Nc1nc(=S)c2ncn(C3OC(CO)C(O)C3O)c2[nH]1 (stereo unspecified)	8.2µM*	5.8µM*	15µM*	4.1µM*	1µM*	21µM*
Cc1ccc(NC(=O)c2ccccc2CCc2ccccc2)c(C)c1	-26%	i	-23%	-10%	i	-8%
COc1ccc(NC(=O)Cn2ncc3c2-c2ccccc2OC3)cc1Cl	15µM*	u	x	u	u	x
